Bioassay records deposited in PubChem BioAssay by National Center for Advancing Translational Sciences (NCATS).
HepG2 tox: kills HepG2 cells in TGF-b inhibitor counter-screen; 410,000 compounds, 0.76% hits; HepG2 CAGA-GFP viability, ATP luminescence, 18 h; Potency, µM (series often up to 46.1 µM), usual class: cytotoxic; AID 588856
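CellTiter-Glo luminescence gave cytotoxicity after 18 hours at 37 degrees C. The cells were HepG2 CAGA-GFP in 1% FBS DMEM, stimulated with 500 pg/mL TGF-beta after compound addition. %Activity was normalised to no-cell wells (complete cell-killing) and DMSO (no toxicity), and curves were fitted and classified.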
HT1080 IDH1KD tx: kills HT-1080 cells with IDH1 knockdown | 360,000 compounds, 2% hits | HT-1080 IDH1 knockdown viability, ATP luminescence, 48 h | Potency, µM (highest dose often 46.1 µM), most hits filed as cytotoxic
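IDH1KD HT-1080 cells, 750/well, RPMI + 5% FBS; compound pinned after 2 h settling; 48 h, 37 °C; CellTiter-Glo luminescence; % activity normalised to DMSO and no-cell wells; curves fitted, classed by r2 and efficacy.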
TGFb inhibitor: blocks TGF-b signaling; 410,000 compounds, 1.2% hits; Potency, µM (highest dose often 46.1 µM), most hits filed as inhibitors; HepG2 CAGA-GFP TGF-b/SMAD3 reporter, GFP fluorescence, 18 h; TGF-beta stimulated, 500 pg/mL final; AID 588855; further: nearly all actives have a fitted effect of over 65% in size
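Inhibition of TGF-beta-driven CAGA-GFP reporter expression in HEPG2 cells is measured by cellular GFP fluorescence after 18 h stimulation with 500 pg/mL recombinant TGF-beta in 1% FBS medium at 37 degrees C.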
DT40 TDP1 no CPT: qHTS for Inhibitors of human tyrosyl-DNA phosphodiesterase 1 (TDP1): qHTS in cells in absence of CPT | DT40 Tdp1-/- hTDP1 cells, no CPT, ATP luminescence, 48 h | Potency, µM (top dose mostly 46.2 µM), actives largely listed as inhibitors | 420,000 compounds, 15% hits | AID 686978, 2013; further: nearly all actives have a fitted effect of over 55% in size
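Seeded 400 DT40-hTDP1 cells/well (vehicle DMSO, no 20 nM CPT); pinned compounds; ≥48 hr at 37 °C; CellTiter-Glo luminescence as viability measure.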
HT1080-NT tox: kills 2HG-producing HT-1080-NT fibrosarcoma cells; HT-1080-NT fibrosarcoma viability, CellTiter-Glo ATP luminescence, 48 h; Potency, µM (top dose mostly 46.1 µM), hits mostly cytotoxic; 360,000 compounds, 1.6% hits; AID 686970;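 further: NT is the 2HG producing partner of a matched IDH1 knockdown line; nearly all actives have a fitted effect of over 55% in size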
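Compounds were tested in concentration-response format on HT-1080-NT cells for 48 hours at 37 degrees C. Cell viability came from CellTiter-Glo luminescence; curves were classified by r2, response magnitude and activity.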
DT40 TDP1 CPT: growth inhibition of DT40 Tdp1-/-;hTDP1 cells with camptothecin (screen for TDP1 inhibitors). chicken DT40 Tdp1-/-;hTDP1 cells + 20 nM CPT, ATP luminescence, 48 h. Potency, µM (highest dose often 46.2 µM), actives largely listed as inhibitors. 420,000 compounds, 12% hits; further: nearly all actives have a fitted effect of over 55% in size
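Chicken DT40 Tdp1-/- cells stably complemented with human TDP1 were seeded at 400 cells/well in medium containing 20 nM camptothecin, exposed to pin-transferred compounds, and grown at 37 °C for at least 48 hr. Viability was read as ATP luminescence.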
Large screens that a line does not name were inactive. This is a sample that favours compounds with a hit; in the whole collection about 17% have one here. The call rests on the fitted dose curve; in most records, active means well fitted curve in the direction sought with a large enough effect; inconclusive means small, poorly fitted or top-dose-only effect, or another doubt; inactive means no such curve, though single readings can be large; an effect the other way counts as inactive or inconclusive.

COC(=O)c1cc(-c2c(-c3cc(OC)c(OC)c(OC)c3)noc2C)cc([N+](=O)[O-])c1	TGFb inhibitor inconclusive, DT40 TDP1 no CPT 16µM, DT40 TDP1 CPT 16µM
Cc1ccc(C)c2[nH]c(=O)c(C(c3nnnn3C(C)(C)C)N3CC=C(c4ccc(F)cc4)CC3)cc12 (stereo not drawn)	DT40 TDP1 no CPT 16µM, DT40 TDP1 CPT inconclusive
Cc1ccc2c(C)c(C(=O)NCCc3ccco3)oc2c1C	none
COCCNC(=O)C1CCCN(Cc2ccccc2F)CC1 (stereo not drawn)	none
COc1ccccc1N(CCC#N)C(=O)CSc1nc(-c2ccccc2)cn1N	none
O=P(O)(O)OC(Cn1cncn1)(Cn1cncn1)c1ccc(F)cc1F	none (no result: HepG2 tox, HT1080 IDH1KD tx, TGFb inhibitor, HT1080-NT tox)
Cc1ccc([C@H]2N[C@]3(CCCN(Cc4ccc(Br)cc4)C3=O)[C@H]3C(=O)N(Cc4ccccc4)C(=O)[C@@H]23)cc1	DT40 TDP1 no CPT 29µM, DT40 TDP1 CPT 21µM
Cc1cc(OC(=O)c2ccccc2F)c([N+](=O)[O-])c(=O)[nH]1	none
CCc1ccc(CNC(=O)Cc2ccc(NC(=O)C3=C(C)OCCS3)cc2)cc1	HT1080 IDH1KD tx 1.3µM, TGFb inhibitor inconclusive, DT40 TDP1 no CPT 1.3µM, HT1080-NT tox 0.82µM, DT40 TDP1 CPT 1.2µM
O=C(CCN=C1NS(=O)(=O)c2ccccc21)OCC(=O)c1ccccc1Cl	none
CCCCCCCCC(c1nc2ccccc2[nH]1)N1CCN=C1c1cc2ccccc2[nH]1 (stereo not drawn)	HT1080 IDH1KD tx inconclusive, TGFb inhibitor inconclusive, DT40 TDP1 no CPT 6.5µM, HT1080-NT tox inconclusive, DT40 TDP1 CPT 7.3µM
O=C(C[C@H]1C[C@@H]2c3cc(NC(=O)c4cccnc4)ccc3O[C@@H]2[C@H](CO)O1)NCc1ccncc1	none
COc1ccc(-c2csc3ncnc(Sc4nnnn4C)c23)cc1	TGFb inhibitor 18µM (no result: HT1080 IDH1KD tx, DT40 TDP1 no CPT, HT1080-NT tox, DT40 TDP1 CPT)
O=C(NC(NC1CCS(=O)(=O)C1)C(Cl)(Cl)Cl)c1cccc(Cl)c1 (stereo not drawn)	none
Cc1ccc(Nc2cc(C(=O)NC3CCCC3)c3ccccc3n2)cc1C	TGFb inhibitor inconclusive, DT40 TDP1 no CPT 15µM, DT40 TDP1 CPT 13µM (no result: HT1080 IDH1KD tx, HT1080-NT tox)
O=C(NCC1CCCCC1)c1cc2ccccc2cc1O	HT1080 IDH1KD tx inconclusive, TGFb inhibitor inconclusive, DT40 TDP1 no CPT inconclusive, HT1080-NT tox inconclusive, DT40 TDP1 CPT 21µM
COc1cc(CNCCc2ccccc2)cc(Br)c1OCC(=O)Nc1ccccc1C	TGFb inhibitor inconclusive, DT40 TDP1 no CPT 25.9µM, HT1080-NT tox inconclusive, DT40 TDP1 CPT inconclusive
O=C(O)c1ccc(-c2nc3ccccc3s2)o1	none
O=C1[C@H]2[C@@H](c3ccccc3)N[C@]3(CCCN(Cc4ccc(Cl)cc4)C3=O)[C@H]2C(=O)N1Cc1ccccc1	DT40 TDP1 no CPT 8.2µM, DT40 TDP1 CPT 23µM
Cc1ccc(C)c(Cn2cnc3ccccc3c2=O)c1	DT40 TDP1 no CPT inconclusive (no result: HT1080 IDH1KD tx, HT1080-NT tox)
O=C(CCN1C(=O)C2C3C=CC(C4CC34)C2C1=O)Nc1ccc(Cl)cc1O (stereo not drawn)	DT40 TDP1 no CPT inconclusive
Nc1nc(Cl)nc(N(c2ccccc2)c2ccccc2)n1	none
C[C@H]1CCCCO[C@@H](CN(C)S(=O)(=O)c2ccc(Cl)cc2)[C@@H](C)CN([C@@H](C)CO)C(=O)c2cc(NS(=O)(=O)c3ccccc3)ccc2O1	DT40 TDP1 no CPT inconclusive, DT40 TDP1 CPT inconclusive
O=C(CNc1ccccc1)N/N=C/c1ccc([N+](=O)[O-])cc1	none
O=C(/C=C/c1ccc(O)c(O)c1)c1ccc(S(=O)(=O)N2CCCCCC2)cc1	DT40 TDP1 no CPT 5.2µM, DT40 TDP1 CPT 4.6µM
C=CCc1cccc(/C=N/NC(=O)CNc2cccc3ccccc23)c1O	HT1080 IDH1KD tx inconclusive, TGFb inhibitor inconclusive, DT40 TDP1 no CPT 5.8µM, HT1080-NT tox inconclusive, DT40 TDP1 CPT 4.6µM
O=C1NC(c2ccccc2)=C(c2ccc3ccccc3n2)C(c2ccc(F)cc2)N1 (stereo not drawn)	TGFb inhibitor inconclusive, DT40 TDP1 no CPT inconclusive, DT40 TDP1 CPT inconclusive
O=C(c1ccccc1-n1cccn1)N1CCc2c([nH]c3ccccc23)C1c1ccccn1 (stereo not drawn)	DT40 TDP1 no CPT 10µM, DT40 TDP1 CPT 10µM
